The list is not random: actives were taken first. Their share in the collection is about 6%.
D1 PAM: human D1 dopamine receptor positive modulation | P21728 | HEK293 TREx D1 cells, calcium flux, dopamine EC20 potentiation | potentiation, % at 10 µM | 360,000 tested, 0.036% active; in the data active means potentiation above about 30%; further: 0% is about no effect
DRD3 antagonist: antagonists of human D3 dopamine receptor. P35462. AID 652054. 360,000 tested, 2.5% active. D3R cells, DiscoveRx beta-arrestin luminescence, antagonist mode; hits give low values. max response, negative = inhibition, %; in the data active means max response below about -50%; inconclusive means no clear call, values can overlap the other calls; further: on the % scale 0 is the no-effect control and ±100 the full control effect
Target sequence (P35462 whole entry, looked up): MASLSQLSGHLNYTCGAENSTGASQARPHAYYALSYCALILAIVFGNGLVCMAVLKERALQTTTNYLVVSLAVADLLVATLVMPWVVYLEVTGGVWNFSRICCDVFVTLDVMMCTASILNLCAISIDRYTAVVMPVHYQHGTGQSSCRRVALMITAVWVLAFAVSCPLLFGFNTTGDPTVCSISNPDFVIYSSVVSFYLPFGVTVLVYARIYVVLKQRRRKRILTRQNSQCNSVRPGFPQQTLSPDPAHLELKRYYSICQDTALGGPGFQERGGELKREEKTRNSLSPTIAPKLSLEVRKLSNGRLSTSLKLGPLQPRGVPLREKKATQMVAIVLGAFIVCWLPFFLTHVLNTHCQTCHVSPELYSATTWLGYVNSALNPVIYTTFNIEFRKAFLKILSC
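Cells expressing the human receptor were seeded at 1500 cells/well, incubated overnight at 37 degrees C in 5% CO2, then exposed to library compounds with dopamine controls for 90 minutes at 37 degrees C before luminescent detection.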
D3 ag: agonists of human D3 dopamine receptor. D3R DiscoveRx beta-arrestin cells, luminescence, 90 min. max activation, %. 410,000 tested, 0.58% active. AID 652048; in the data active means max activation above about 30%; further: 0% is about no effect
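Cells at 1500/well, incubated overnight, then treated with pinned compounds (dopamine as control) for 90 min at 37 degrees C. DiscoveRx reagent added for 30 - 60 minutes at room temperature; luminescence read.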
D1 antag: blocks dopamine activation of the human D1 receptor. activity change, negative = inhibition, % at 10 µM. P21728. 360,000 tested, 3.2% active. HEK293 TREx D1 cells, calcium flux, dopamine EC80; hits give low values; in the data active means activity change below about -30%; further: on the % scale 0 is the no-effect control and ±100 the full control effect
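Tetracycline-induced HEK293 Trex D1 cells, force-coupled to calcium, dye-loaded; compounds added and read 180 s, then EC80 dopamine added and calcium flux tracked kinetically another 180 s.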
D1 ag: agonists of human D1 dopamine receptor; P21728; HEK293 T-REx D1 cells, calcium flux, agonist mode; activation, % at 2 µM; 360,000 tested, 1% active; in the data active means activation above about 30%; further: 0% is about no effect
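Agonism was scored from calcium flux recorded over 180 s (1 read/s) after pintool compound addition, following a 10-cycle baseline. Cells were inducible force-coupled HEK293 TREx D1, plated overnight at 30 C and loaded with no-wash calcium dye.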
* = called active by the depositor; ? = inconclusive; · = not tested or not shown; ! = not active in a repeat.

SMILES	D1 PAM	DRD3 antagonist	D3 ag	D1 antag	D1 ag
CCOC(=O)C(O)(c1ccc(NC(=S)NC(=O)c2ccc(Cl)cc2Cl)c(C)c1)C(F)(F)F (stereo not drawn)	-10	-11	14	-35*	54*
O=C1NC(=O)N(Cc2ccc(F)cc2)C(=O)/C1=C\c1ccc([N+](=O)[O-])s1	16	-55*	-13	0	15
CCCN1CC[C@@H]2c3cc(O)ccc3CC[C@@H]21	-6	10	51*	-6	0
Clc1ccccc1Cl	·	·	-3	·	·
COc1ccc(CN2C(=O)NC(=O)/C(=C/c3cc(OC)c(OC)c(OC)c3)C2=O)cc1	2	-10	-3	-13	5
CN(C)C1CCc2[nH]c3c(F)cc(F)cc3c2C1 (stereo not drawn)	·	-105*	-10	·	·
C[C@@H](Cc1ccccc1)NCCC(c1ccccc1)c1ccccc1	·	·	-14	·	·
Cc1cc(OCc2ccc([N+](=O)[O-])cc2)c2c3c(c(=O)oc2c1)CCCC3	5	7	0	-30*	2
c1cc(C2N3CCCN2CC3)ccn1 (stereo not drawn)	9	14	1	-44*	3
COc1cc(C[C@@H](C)N)c(OC)cc1C	·	·	-14	·	·
CCOc1cccc(CNC2CN3CCC2CC3)c1 (stereo not drawn)	-7	-15	-1	-51*	3
Cc1ccccc1CN1CCN(Cc2ccccc2)CC1	-8	?	-16	12	1
O=c1[nH]c(O)c(C=Nc2ccccc2[N+](=O)[O-])c(=O)[nH]1	-4	·	·	-47*	6
CCOC(=O)C1=C(N)OC2=C(C(=O)CC(C)(C)C2)C12C(=O)Nc1ccccc12 (stereo not drawn)	-12	-9	9	-37*	1
O=C(Nc1ccc(Cl)cc1C(=O)c1ccccc1Cl)c1ccco1	-7	-16	-12	-39*	2
CCC(C(=O)Nc1ccccc1F)N1C(=O)CN=C(c2ccccc2)c2ccccc21 (stereo not drawn)	0	·	-15	-9	0
COC(=O)C1=C(c2ccccc2OCc2ccccc2)C[C@@H]2CC[C@H]1N2C(=O)NC1CCN(Cc2ccccc2)CC1	0	-85*	-71	-13	2
Oc1ccc(CCN2CCCCC2)cc1	·	-2	-11	·	·
Cc1cc(C(=O)N=Nc2c(O)n(C)c3ccccc23)c(C)o1	12	-3	3	12	1
O=[N+]([O-])c1cccc(CCl)c1	-5	-117*	-97	·	-1
CSc1ccc(CN2CCN(c3ccccc3C)CC2)cc1	-5	-73*	-10	-1	2
CCOC(=O)C1(CCc2ccccc2)CCN(Cc2ccc3c(c2)OCCO3)CC1	-3	?	-11	-20	2
CCn1c(=N)n(Cc2ccccc2F)c2ccccc21	-2	16	-1	11	7
CN1CCN(c2cn[nH]c(=O)c2Cl)CC1	-2	-14	-13	8	2
O=C1NC(=O)N(c2ccc3c(c2)OCO3)C(=O)/C1=C\c1ccc(N2CCCCC2)o1	-2	-14	-7	0	50*
SMILES	D1 PAM	DRD3 antagonist	D3 ag	D1 antag	D1 ag
CCNC1(c2cccs2)CCCCC1=O (stereo not drawn)	·	·	-10	·	·
C=CCN(C1=NCCN1)c1c(Cl)cccc1Cl	·	·	-13	·	·
COc1ccc(OCC(=O)N2CCN(Cc3cc(=O)n4nc(-c5ccccc5C)sc4n3)CC2)cc1	-3	·	-5	-4	0
CCN1CCN(Cc2ccc(C)cc2C)CC1	-7	-72*	-2	6	1
COC(=O)C1=C(c2ccc(Cl)c(C(F)(F)F)c2)C[C@@H]2CC[C@H]1N2C(=O)N1CCC(C)CC1	0	-50*	-46	-20	4
O=C(Cc1ccccc1)N1CCN(Cc2ccc([N+](=O)[O-])cc2)CC1	0	1	-7	-14	1
COc1ccc(OC)c(CCNCc2c(C(=O)O)c(C)n(Cc3ccc(F)cc3Cl)c2C)c1	-1	·	0	-5	2
CC(c1ccccc1)n1cncc1C(=O)N1CCCC1=O (stereo not drawn)	-4	28	30*	1	3
Oc1cc(Cl)c(Cl)c(Cl)c1	·	68	61*	·	·
CN1C(=O)C(=Cc2ccc(N3CCCCCC3)o2)C(=O)N(C)C1=S	1	?	-7	4	27
COc1ccc(OCC(=O)N2CCN(Cc3ccc(SC)cc3)CC2)cc1	24	-8	3	-38*!	2
Cc1nnc2n1-c1sc(Br)cc1C(c1ccccc1Cl)=NC2	·	·	3	·	·
Cc1cc(O)c(CN2CC=C(c3ccccc3)CC2)cc1C(C)C	-7	-73*	-20	12	1
Clc1ccccc1CN1CCN(c2ccccc2)CC1	3	-26	-17	-10	-1
O=C(Cc1ccc(Br)cc1)N1CCN(Cc2ccccc2)CC1	-4	4	0	-28	8
O=c1c2ccccc2nc(/C=C\c2cccc(Br)c2)n1-c1ccc(O)cc1	-1	·	4	8	5
CCC1(c2ccccc2)C(=O)NC(=O)N(C(=O)c2ccccc2)C1=O (stereo not drawn)	·	·	3	·	·
CCOC(=O)[C@]12Cc3cc(Cl)ccc3[C@H]1N(C)C(=O)c1ccccc12	·	19	1	·	·
CCCCCCOc1ccc(CN2CCN(C)CC2)cc1	-10	-17	-19	-18	31*
Cc1cc(C)cc(OCC(=O)Nc2ccc(Cl)cc2C(=O)c2ccccc2)c1	-1	·	4	-9	1
COc1ccc(CN2CCN(C(=O)Cc3ccccc3)CC2)c(OC)c1	-2	5	-1	18	7
CCC1(CC)C(=O)NC(=Nc2cccc(C(F)(F)F)c2)NC1=O	-9	7	23	1	31*
CCN1CCN(S(=O)(=O)c2ccc(Cl)nc2)CC1	-4	-10	-11	-35*	6
O=C(O)c1cc[c]([Hg][Cl])cc1	12	-65*	-59	1	5
COc1cc(CCN)cc(OC)c1OC	·	·	7	·	·
CC(C)=CCN1CC[C@]2(C)c3cc(O)ccc3C[C@H]1[C@H]2C	·	·	-24	·	·
COc1ccccc1N1CCN(Cc2ccc(F)cc2)CC1	-11	-82*	-4	5	-1
O=c1[nH]c(=O)n(Cl)c(=O)n1Cl	·	·	10	·	·
CC(=O)O[C@H]1CC[C@@]2(C)C(=CC[C@@H]3[C@@H]2CC[C@]2(C)C(=O)CC[C@@H]32)C1	-6	?	-24	0	-1
O=c1[nH]c(CN2CC=C(c3ccccc3)CC2)nc2cc(C(F)(F)F)ccc12	-6	-27	-1	-11	1
